LASV entry inh = inhibitors of Lassa virus binding or cell entry | Lassa virus pseudotype entry inhibition, cell reporter | Potency, µM (titrated, usually from 37.9 µM), for the others: at the highest dose activity change, negative = inhibition, actives largely listed as inhibitors | actives 1.2% (n = 300,000); calls by dose curve; tested in HEK293 cells; note: potency is the fitted concentration of half-maximal effect; % is set by controls: 0 for no effect and ±100 for the full control effect; nearly all actives have a fitted effect of over 50% in size
Shiga inhibitor = blocks Shiga toxin action in Vero cells. inhibition, % at 38.7 µM. actives 9.2% (n = 290,000). Vero cells, Shiga toxin protein synthesis inhibition reporter; in the data active = inhibition mostly above about 28%, no sharp cut-off; inactive = mostly below about 43%; note: 0% is about no effect
VACV Venus inh = inhibitors of vaccinia virus (Venus reporter) | Vaccinia virus Venus reporter expression, fluorescence | Potency, µM (titrated, usually from 36.5 µM), for inactives: top-dose activity change, negative = inhibition, most hits filed as inhibitors | actives 0.46% (n = 330,000) | AID 720580; calls by dose curve; tested in A549 cells; note: potency is the fitted concentration of half-maximal effect; % is set by controls: 0 for no effect and ±100 for the full control effect; nearly all actives have a fitted effect of over 30% in size
Marburg entry inh = inhibitors of Marburg virus binding or cell entry; Marburg virus pseudotyped entry inhibition, cell reporter; Potency, µM (top dose mostly 37.8 µM), for the others: top-dose activity change, negative = inhibition, actives largely listed as inhibitors; actives 1.8% (n = 300,000); AID 540276; calls by dose curve; tested in HEK293 cells; note: potency is the fitted concentration of half-maximal effect; % is set by controls: 0 for no effect and ±100 for the full control effect
Vaccinia mCherry = vaccinia inhibition (mCherry reporter); Vaccinia virus mCherry reporter infection, fluorescence; Potency, µM (top dose mostly 36.5 µM), without a hit: at the highest dose activity change, negative = inhibition, most hits filed as inhibitors; actives 0.63% (n = 310,000); AID 720579; calls by dose curve; tested in A549 cells; note: potency is the fitted concentration of half-maximal effect; % is set by controls: 0 for no effect and ±100 for the full control effect; nearly all actives have a fitted effect of over 35% in size
Cycloheximide cs = counter-screen hit for Shiga toxin inhibitors, cycloheximide | max response, % | actives 12% (n = 300,000) | cell reporter, cycloheximide protein synthesis inhibition counterscreen | AID 2314; in the data active = max response mostly above about 13%, no sharp cut-off; inactive = mostly below about 14%; note: read at 38.3 µM for the half of the compounds with a filed dose; 0% is about no effect
* hit, by the source's call; i = inactive; ? = inconclusive; nt = not tested or not shown; [ ] = remark or other dose. Only a selection was taken, and hits are over-represented in it overall.

SMILES	LASV entry inh	Shiga inhibitor	VACV Venus inh	Marburg entry inh	Vaccinia mCherry	Cycloheximide cs
N[C@H](Cc1ccc(O)c(O)c1)C(=O)O	nt	nt	nt	15.8µM*	nt	nt
Cc1cccc(C(c2sc3nc(-c4ccco4)nn3c2O)N2CCOCC2)c1 (stereo not given)	0.8%[46.1 µM]	nt	-10.9%	nt	-6.9%	nt
O=C(O)c1ccc(CSc2nc3ccc(NC(=O)c4ccccc4C(=O)O)cc3s2)cc1	14.4%	26.6	4.3%	1.1%[46.1 µM]	-8.8%	13.4
CCCCNc1c(-c2ccc(SC(C)CC)cc2)nc2cnccn12 (stereo not given)	nt	nt	22.4µM*	nt	31.6µM*	nt
O=c1sc(Nc2ccccc2)nc2ccsc12	?	91.5*	nt	?	nt	80.1*
CC(C)(C)c1ccc(C(=O)Nc2ccccc2NC(=O)c2ccco2)cc1	?	29.4*	?	?	nt	20.2*
CCn1cc(/C=C/C(=O)c2ccc(O)cc2)c(C)n1	?	15.2	-28.4%	?	?	12.9*
COc1ccc(CNc2ccc3c(c2)nc(C)n3C)cc1OC	nt	58.1*	nt	nt	nt	43.7*
Nc1nc(-c2nonc2N)no1	18.8%[46.1 µM]	-6.1	-5.6%	13.8%[46.1 µM]	i	-1.0
COc1ccc(N/C=C\C(=O)c2ccc(C)cc2)cc1OC	-1.6%[46.1 µM]	84.9*	-6.9%	?	-11.8%	45.8*
Fc1cccc2sc(Nc3nc4c(F)cccc4s3)nc12	3.5%	37.8*	-10.1%	?	-19.0%	63.4*
CN(C)C/C=C(/c1ccc(Br)cc1)c1cccnc1	-22.8%	nt	-18.6%	7.08µM*	-26.8%	nt
COc1cccc(C2C=C(c3ccc(C)c(C)c3)Nc3nnnn32)c1OC (stereo not given)	?	nt	-2.3%	nt	-12.1%	nt
Cn1c(=O)[nH]c(=O)c2c1nc(N1CCCC1)n2CCCSc1nc2ccccc2o1	?	-8.9	-12.1%	?	-16.9%	3.3
CCOC(=O)N1CCN(C(=O)COC(=O)c2ccc(O)cc2O)CC1	-5.1%[46.1 µM]	-3.1	-8.6%	1.0%[46.1 µM]	i	-0.6
CC(C)NC(=O)CSc1nnc2sc3ccccc3n12	2.6%	24.0	nt	-2.5%	nt	26.8*
CCOC(=O)/C(=N\Nc1ccccc1)N1CC1	13.7%	62.6	0.6%	-1.5%[46.1 µM]	8.7%	19.4*
O=c1cc(CNc2ccc(Br)cc2)nc2sccn12	3.7%	56.1*	-20.1%	?	-15.4%	28.1*
Cc1cccc(N2CCN(S(=O)(=O)c3c(C)[nH]c(C)c3C(=O)N3CCCC3)CC2C)c1 (stereo not given)	nt	-3.8	nt	nt	nt	21.6
COc1ccc(-c2ccc(SCC(=O)NCc3ccco3)nn2)cc1	?	57.1*	-7.9%	-14.5%	-18.2%	16.9*
O=C(CSc1nnc(-c2ccncc2)n1Cc1ccco1)OC1CCCCC1	-1.2%	-9.4	nt	-0.6%	nt	14.6
COc1ccc(C(=O)/C=C/c2ccc(F)cc2)c(OC(=O)c2ccc([N+](=O)[O-])cc2)c1	1.6%	20.9	-3.8%	2.4%	-8.6%	22.9*
COc1ccc(N=Cc2ccc(-c3ccccc3)o2)cc1	-13.7%	11.0	5.6%	3.2%[14.2 µM]	-9.4%	16.3*
CCOC(=O)c1c(Oc2ccc(C(=O)OC)cc2)nnc(-c2ccccc2)c1-c1ccccc1	?	nt	-0.8%	?	-9.9%	nt
COc1ccc(C(=O)C2CCCN(Cc3cccn3-c3ccccn3)C2)cc1F (stereo not given)	?	-13.6	-22.3%	?	-5.4%	1.6
SMILES	LASV entry inh	Shiga inhibitor	VACV Venus inh	Marburg entry inh	Vaccinia mCherry	Cycloheximide cs
CCC(C)(C)NC(=O)CN(C(=O)CNS(=O)(=O)c1ccccc1)c1ccc2c(c1)OCCO2	nt	-8.9	3.3%	-3.7%[46.1 µM]	1.0%	0.7
O=C(O)CCc1ncc(C(F)(F)F)cc1Cl	11.5%	-6.0	-4.1%	18.9%	-2.7%	-1.9
CCN1CCN(Cc2ccc(NC(=O)Nc3ccccc3Cl)cc2)CC1	17.3%	97.0*	-3.5%	?	26.4%	46.7*
O=C(N/N=C/c1cc([N+](=O)[O-])ccc1O)c1cccc(N2CCCC2=O)c1	?	-4.4	-1.8%	?	6.31µM*	-3.2
Cc1nnc(NC(=O)c2cc(-c3ccncc3)nc3c(C)cccc23)s1	nt	32.2*	nt	nt	nt	36.0*
O=C(Nc1nc2c(F)cccc2s1)C1CC1	nt	53.7*	-8.7%	nt	26.6%	36.3*
O=C(Nc1cccc(-c2ccc(N3CCOCC3)nn2)c1)c1ccccc1	?	nt	0.4%	-2.6%[46.1 µM]	-9.2%	nt
COc1ccccc1C1CC(c2c(-c3ccccc3)c3cc(Cl)ccc3[nH]c2=O)=NN1S(C)(=O)=O (stereo not given)	?	14.4	11.2µM*	?	11.2µM*	-2.8
O=C(O)[C@H](Cc1ccccc1)NC(=O)N1CCN(c2ccc(F)cc2)CC1	nt	-6.9	nt	nt	nt	0.8
CN(C)S(=O)(=O)c1ccc(C(=O)Nc2c(C(=O)Nc3ccc(F)cc3)oc3ccccc23)cc1	-2.3%[46.1 µM]	nt	-7.8%	-4.5%[46.1 µM]	-0.5%	nt
Cn1cccc1C(=O)NNC(=O)COc1ccccc1F	26.9%[46.1 µM]	86.4*	8.9%	0.0%[46.1 µM]	i	32.8*
Cc1ccc(Oc2ccc(NC(=O)CCC(=O)OCC(=O)c3cccs3)cc2)cc1C	5.5%	32.6	-3.4%	?	-17.2%	16.9*
CC(C)OC(=O)CSc1nc2c(cc1C#N)CCCCC2	nt	9.1	nt	nt	nt	14.0
O=C(OCC#CCSc1nnc(-c2ccc(Br)cc2)o1)c1ccco1	9.0%	47.3*	-11.9%	-6.7%	-17.7%	18.9*
Cc1cccc(C(=O)Nc2cccc(-c3cnc4ccccc4n3)c2)c1	?	59.4	nt	-23.9%	nt	12.4
CN(CCO)C(=O)c1cn(C2CCCN(Cc3cc4ccccc4s3)C2)nn1 (stereo not given)	nt	nt	-24.2%	nt	-8.2%	nt
CC(=O)c1ccc(-c2nc3c4ccccc4ccn3c2C(C)=O)o1	1.26µM*	-36.5	-8.2%	1µM*	-8.6%	15.7
C=CCNc1ncnc2c1[nH]c1ccc(Cl)cc12	10µM*	81.5*	?	?	?	36.8*
Cc1ccc(-c2ccc(/C=N/NC(N)=S)o2)cc1	?	58.1*	?	?	?	28.1*
Cc1ccccc1OCc1csc(N)n1	nt	32.9	nt	nt	nt	15.9*
CCOC(=O)c1sc(=NC(=O)CCSc2ccccc2)n(C)c1C	1.8%	16.7	-7.0%	10.0%	-2.6%	17.2*
CCN(CC)c1ccc(/C=N/N2CCOCC2)cc1	?	51.8*	nt	?	nt	52.8*
Nc1ccc(C23CC4CC(CC(C4)C2)C3)cc1	-5.0%	-0.9	-17.3%	26.6%	i	7.7
Nc1ccc(C(=O)OCc2nc3cc4ccccc4cc3[nH]2)cc1	2.59µM*	48.1*	32.1%	1.64µM*	5.01µM*	14.2
C/C(CC(=O)Nc1ccc(N(C)C)cc1)=N\NC(=O)c1ccccc1Cl	nt	nt	-4.5%	nt	-4.9%	nt
CCNC(=S)Nc1cc(C)ccn1	?	29.0*	-18.4%	3.5%	-17.1%	13.7
COc1ccc(NC(=O)N2CCN(S(=O)(=O)c3ccc4c(ccn4C)c3)CC2)c(OC)c1	-0.3%[46.1 µM]	nt	-17.8%	nt	-19.1%	nt
Cc1c(C(=O)O)cccc1-c1ccc(/C=C2\SC(=O)NC2=O)o1	nt	-6.1	nt	nt	nt	2.6
COc1ccc(C(=O)Nc2cc3c(oc2=O)CCCC3=O)cc1	?	41.9	-9.3%	3.9%[46.1 µM]	-13.5%	25.4*
CCn1c(=O)c([N+](=O)[O-])c(NCCCn2ccnc2)c2ccccc21	11.8%	-0.9	-17.0%	2.9%	i	-3.1

Screening results (PubChem)
